The full ranking holds about 1,100 sequences; the median of “relative enrichment” is about 0.38, and the highest 2% start at about 0.66. This is one part of a sample in which the highest values are shown more often than they occur.

For this experiment, the target named is T1, FOXC2 DBD WT (UniProt Q99958 72-172).
T1 sequence: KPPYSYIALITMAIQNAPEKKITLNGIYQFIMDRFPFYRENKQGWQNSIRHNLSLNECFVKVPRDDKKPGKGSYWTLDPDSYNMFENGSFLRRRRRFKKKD
Nature of the experiment: SELEX-seq (GST pull-down, four rounds, 16-nt random library); pH 7.0; 20 mM HEPES, 140 mM KCl, 0.05 mM TCEP-HCl, pH 7.0, room temperature, 30 min; 2.5 uM GST-FOXC2 DBD, 0.25 uM DNA library; high values mean tight binding. As to conditions: protein: recombinant; tags: N-terminal GST (pGEX-6P-2); dsDNA, one strand shown. In short, it runs like this:
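GST-tagged FOXC2 DNA-binding domain (E. coli-expressed, glutathione-purified) was incubated with a DNA library carrying a 16 bp randomized region, at 0.25 μM DNA and 2.5 μM protein, for 30 min at RT in 20 mM HEPES, 140 mM KCl, 0.05 mM TCEP–HCl, pH 7. Complexes were captured on glutathione Sepharose beads, washed, heat-eluted and PCR-amplified over four rounds. Initial and selected libraries were Illumina MiniSeq sequenced. Relative enrichment came from the Bioconductor SELEX R package.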
As to CAATGC, the binding signal amounted to 0.376 relative enrichment.

As to CTCTTG, the binding signal was determined as 0.394 relative enrichment.

In the case of CTACAC, the binding signal amounted to 0.417 relative enrichment.

Turning to CAGTAA, the binding signal worked out at 0.415 relative enrichment.

Regarding AATTCC, the binding signal turned out to be 0.366 relative enrichment.

Consider ATACGC, for which the binding signal is 0.457 relative enrichment.

As for AGAATG, the binding signal was 0.543 relative enrichment.

With CAAACA, the binding signal turned out to be 0.57 relative enrichment.

Take ATCTTC: the binding signal amounted to 0.665 relative enrichment.

Consider CATACG, for which the binding signal is 0.448 relative enrichment.

On to AATTCA, for which the binding signal came out at 0.336 relative enrichment.

Turning to ATGTTC, the binding signal was 0.304 relative enrichment.

Turning to CTCTTC, the binding signal was 0.799 relative enrichment.

AGCCTA: the binding signal came out at 0.371 relative enrichment.

On to AGGATA, for which the binding signal is 0.311 relative enrichment.

TTCTAC: the binding signal stood at 0.528 relative enrichment.

On to TGGTAA, for which the binding signal amounted to 0.428 relative enrichment.

With TCTTCT, the binding signal is 0.66 relative enrichment.

As to CATCGT, the binding signal came to 0.553 relative enrichment.

Consider GTAAAC, for which the binding signal stood at 0.561 relative enrichment.

As to TACTCC, the binding signal is 0.566 relative enrichment.

In the case of ACTCGT, the binding signal stood at 0.431 relative enrichment.

ATCCAT: the binding signal amounted to 0.477 relative enrichment.

Regarding AAAACA, the binding signal is 0.264 relative enrichment.

In the case of AGGTTG, the binding signal is 0.313 relative enrichment.

On to AATACT, for which the binding signal was 0.328 relative enrichment.

As for TCATTC, the binding signal worked out at 0.646 relative enrichment.

On to AATCGC, for which the binding signal was determined as 0.406 relative enrichment.

In the case of AGCGTA, the binding signal was 0.542 relative enrichment.

With ATTTGG, the binding signal is 0.408 relative enrichment.

Regarding CCCTGT, the binding signal stood at 0.366 relative enrichment.

As to ATAAGA, the binding signal is 0.307 relative enrichment.

AAATGG: the binding signal stood at 0.353 relative enrichment.

On to CCTTCT, for which the binding signal was 0.774 relative enrichment.

As for ACAAGA, the binding signal came to 0.322 relative enrichment.

On to TTACAA, for which the binding signal worked out at 0.36 relative enrichment.

In the case of AAATAA, the binding signal worked out at 0.891 relative enrichment.

Regarding TTTCCC, the binding signal was found to be 0.38 relative enrichment.

As for AAAGAT, the binding signal came out at 0.356 relative enrichment.

On to GCCAAT, for which the binding signal is 0.341 relative enrichment.

Take TCAATC: the binding signal turned out to be 0.416 relative enrichment.

GCAACA: the binding signal amounted to 0.23 relative enrichment.

For the sequence GATCTT, the binding signal was 0.497 relative enrichment.

Consider ACAGAG, for which the binding signal was 0.418 relative enrichment.

Regarding AAATCC, the binding signal was 0.354 relative enrichment.

Take CTCTTT: the binding signal came out at 0.469 relative enrichment.

As to AATTAG, the binding signal came to 0.241 relative enrichment.

Turning to ACTTCC, the binding signal came to 0.677 relative enrichment.

As for CAAATG, the binding signal worked out at 0.327 relative enrichment.

With TCTGTG, the binding signal was found to be 0.32 relative enrichment.

Regarding AACGAA, the binding signal worked out at 0.281 relative enrichment.

AGTCAT: the binding signal worked out at 0.491 relative enrichment.

As for ATAAAC, the binding signal is 1 relative enrichment.

With CTGTTA, the binding signal worked out at 0.238 relative enrichment.

As to TAAATA, the binding signal stood at 0.726 relative enrichment.

Regarding ATTAGG, the binding signal amounted to 0.356 relative enrichment.

In the case of ATATTA, the binding signal worked out at 0.266 relative enrichment.

Consider AACTTC, for which the binding signal came out at 0.432 relative enrichment.

For the sequence CTCTTA, the binding signal is 0.325 relative enrichment.

In the case of CGTCAT, the binding signal turned out to be 0.583 relative enrichment.

Turning to CATCCT, the binding signal was found to be 0.605 relative enrichment.

For the sequence ATAAGG, the binding signal was 0.316 relative enrichment.

In the case of TACCTC, the binding signal was determined as 0.625 relative enrichment.

As for AGTACT, the binding signal stood at 0.668 relative enrichment.

As to CATAAC, the binding signal stood at 0.226 relative enrichment.

Turning to ACAATA, the binding signal amounted to 0.351 relative enrichment.

Turning to AACCAC, the binding signal amounted to 0.351 relative enrichment.

Consider AAAATA, for which the binding signal is 0.439 relative enrichment.

CCTGTG: the binding signal worked out at 0.491 relative enrichment.

In the case of TCAACT, the binding signal is 0.324 relative enrichment.

Regarding ACCTTA, the binding signal was found to be 0.322 relative enrichment.

In the case of TACTTC, the binding signal was 0.678 relative enrichment.

Take AGATTA: the binding signal was 0.329 relative enrichment.

Regarding ACATGT, the binding signal was 0.276 relative enrichment.

On to AACGTT, for which the binding signal turned out to be 0.324 relative enrichment.

As to GGTTTA, the binding signal is 0.395 relative enrichment.

Take ACACGG: the binding signal worked out at 0.442 relative enrichment.

For the sequence GAAAAA, the binding signal worked out at 0.304 relative enrichment.

Consider CCCATT, for which the binding signal came out at 0.378 relative enrichment.

Take ACTTGC: the binding signal was 0.489 relative enrichment.

As for CCGTTG, the binding signal was found to be 0.343 relative enrichment.

For the sequence TGAACA, the binding signal was 0.291 relative enrichment.

Consider TCCTAT, for which the binding signal was determined as 0.313 relative enrichment.

Regarding AATAAT, the binding signal came out at 0.309 relative enrichment.

Take AACTAC: the binding signal was found to be 0.312 relative enrichment.

On to AATCGT, for which the binding signal is 0.337 relative enrichment.

As for TTCACT, the binding signal turned out to be 0.426 relative enrichment.

For GATAAA, the binding signal worked out at 0.326 relative enrichment.

For the sequence CTACAA, the binding signal was found to be 0.352 relative enrichment.

TTCCTA: the binding signal is 0.364 relative enrichment.

As to ATCTCT, the binding signal is 0.485 relative enrichment.

Take CACTGC: the binding signal amounted to 0.574 relative enrichment.

Take TTCTCT: the binding signal came to 0.453 relative enrichment.

On to ACTGCT, for which the binding signal is 0.412 relative enrichment.

For CATAAA, the binding signal was found to be 0.596 relative enrichment.

With AACAGG, the binding signal came out at 0.325 relative enrichment.

As for AGTCTA, the binding signal was 0.54 relative enrichment.

For the sequence GCTCAA, the binding signal is 0.305 relative enrichment.

For the sequence GAAACA, the binding signal was determined as 0.347 relative enrichment.

In the case of TGTCAA, the binding signal was 0.457 relative enrichment.

Take CTTAAC: the binding signal worked out at 0.232 relative enrichment.

Consider CTCATT, for which the binding signal was 0.311 relative enrichment.

On to ATCTTA, for which the binding signal was determined as 0.332 relative enrichment.

Take CAATTC: the binding signal was found to be 0.306 relative enrichment.

ACTAAT: the binding signal turned out to be 0.328 relative enrichment.

Take ACTACA: the binding signal stood at 0.297 relative enrichment.

On to ACTTCT, for which the binding signal is 0.502 relative enrichment.

AGTTTA: the binding signal is 0.403 relative enrichment.

The values are drawn from publication PMC12135187, “A role for pH dynamics regulating transcription factor DNA-binding selectivity”.
